In ChEMBL document CHEMBL1961873, “Compounds: GSK PKIS; Assays: Nanosyn kinase panel” (2012):

How the values were obtained:
[1] = target: 5'-AMP-activated protein kinase catalytic subunit alpha-2 (Homo sapiens) (UniProt P54646); conditions: at 1 µM
[2] = target: T1, NUAK family SNF1-like kinase 1 (Homo sapiens) (UniProt O60285); conditions: at 0.1 µM
T1 sequence (whole entry): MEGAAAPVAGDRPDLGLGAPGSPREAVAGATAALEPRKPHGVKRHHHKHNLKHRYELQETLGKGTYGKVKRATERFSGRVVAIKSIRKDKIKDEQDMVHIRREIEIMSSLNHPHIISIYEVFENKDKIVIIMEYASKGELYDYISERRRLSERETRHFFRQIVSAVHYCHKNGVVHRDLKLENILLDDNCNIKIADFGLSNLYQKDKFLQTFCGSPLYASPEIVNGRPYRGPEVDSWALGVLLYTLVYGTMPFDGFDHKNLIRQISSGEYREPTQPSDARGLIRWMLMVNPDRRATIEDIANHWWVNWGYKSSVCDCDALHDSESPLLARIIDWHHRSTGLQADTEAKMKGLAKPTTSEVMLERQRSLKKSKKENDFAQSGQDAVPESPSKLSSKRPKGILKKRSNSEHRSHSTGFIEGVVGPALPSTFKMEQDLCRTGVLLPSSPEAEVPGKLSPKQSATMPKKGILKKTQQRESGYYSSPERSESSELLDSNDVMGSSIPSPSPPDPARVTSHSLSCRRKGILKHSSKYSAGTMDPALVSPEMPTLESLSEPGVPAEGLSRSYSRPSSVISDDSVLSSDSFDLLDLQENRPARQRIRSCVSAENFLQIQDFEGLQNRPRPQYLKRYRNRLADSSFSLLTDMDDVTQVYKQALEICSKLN

[3] = target: T1, NUAK family SNF1-like kinase 1 (Homo sapiens); conditions: at 1 µM
[4] = target: T2, Serine/threonine-protein kinase BRSK1 (Homo sapiens) (UniProt Q8TDC3); conditions: at 0.1 µM
T2 sequence (whole entry): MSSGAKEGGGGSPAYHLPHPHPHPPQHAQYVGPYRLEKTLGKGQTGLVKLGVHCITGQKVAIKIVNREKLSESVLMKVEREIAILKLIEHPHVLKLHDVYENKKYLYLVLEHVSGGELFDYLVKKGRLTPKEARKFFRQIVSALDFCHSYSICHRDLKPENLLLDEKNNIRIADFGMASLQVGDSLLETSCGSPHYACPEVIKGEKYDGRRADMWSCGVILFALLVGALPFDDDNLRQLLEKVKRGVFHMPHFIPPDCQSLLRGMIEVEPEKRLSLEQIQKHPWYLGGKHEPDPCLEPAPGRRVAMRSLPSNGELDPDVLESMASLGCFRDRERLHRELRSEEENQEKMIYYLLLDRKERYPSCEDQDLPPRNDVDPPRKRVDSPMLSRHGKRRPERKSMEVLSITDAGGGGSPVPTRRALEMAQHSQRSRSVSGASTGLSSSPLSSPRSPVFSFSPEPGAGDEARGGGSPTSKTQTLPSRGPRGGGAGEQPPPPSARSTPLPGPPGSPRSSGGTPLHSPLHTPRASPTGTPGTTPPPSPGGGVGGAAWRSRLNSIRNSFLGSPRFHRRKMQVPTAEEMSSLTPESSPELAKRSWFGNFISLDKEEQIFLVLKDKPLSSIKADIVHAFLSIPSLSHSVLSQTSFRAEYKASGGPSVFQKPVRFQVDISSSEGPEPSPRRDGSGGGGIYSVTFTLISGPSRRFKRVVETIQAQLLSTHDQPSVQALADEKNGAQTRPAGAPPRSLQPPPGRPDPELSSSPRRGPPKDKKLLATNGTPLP

[5] = target: T2, Serine/threonine-protein kinase BRSK1 (Homo sapiens); conditions: at 1 µM
[6] = target: T3, Serine/threonine-protein kinase BRSK2 (Homo sapiens) (UniProt Q8IWQ3); conditions: at 0.1 µM
T3 sequence (whole entry): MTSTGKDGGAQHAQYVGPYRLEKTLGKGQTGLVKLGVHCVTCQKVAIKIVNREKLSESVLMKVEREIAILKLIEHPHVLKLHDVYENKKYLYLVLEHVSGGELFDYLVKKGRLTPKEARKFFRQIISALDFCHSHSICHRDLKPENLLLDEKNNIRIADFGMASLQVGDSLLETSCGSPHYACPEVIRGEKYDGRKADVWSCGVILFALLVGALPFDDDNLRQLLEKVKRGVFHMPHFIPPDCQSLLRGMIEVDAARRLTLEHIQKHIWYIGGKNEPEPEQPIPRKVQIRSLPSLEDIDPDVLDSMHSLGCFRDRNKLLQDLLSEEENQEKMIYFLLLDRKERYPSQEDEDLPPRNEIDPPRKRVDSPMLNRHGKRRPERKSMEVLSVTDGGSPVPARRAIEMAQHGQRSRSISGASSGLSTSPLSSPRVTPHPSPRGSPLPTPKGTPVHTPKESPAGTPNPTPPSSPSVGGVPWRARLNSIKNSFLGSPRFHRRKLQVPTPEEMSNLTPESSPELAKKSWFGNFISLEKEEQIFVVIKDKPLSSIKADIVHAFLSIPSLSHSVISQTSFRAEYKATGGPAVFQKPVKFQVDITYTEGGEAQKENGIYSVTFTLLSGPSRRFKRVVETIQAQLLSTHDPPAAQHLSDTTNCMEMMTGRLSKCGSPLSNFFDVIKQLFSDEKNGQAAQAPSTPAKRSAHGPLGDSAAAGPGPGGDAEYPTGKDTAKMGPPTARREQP

[7] = target: T3, Serine/threonine-protein kinase BRSK2 (Homo sapiens); conditions: at 1 µM
[8] = target: Calcium/calmodulin-dependent protein kinase type 1D (Homo sapiens) (UniProt Q8IU85); conditions: at 0.1 µM
[9] = target: Calcium/calmodulin-dependent protein kinase type 1D (Homo sapiens) (UniProt Q8IU85); conditions: at 1 µM
[10] = target: Calcium/calmodulin-dependent protein kinase type II subunit alpha (Homo sapiens) (UniProt Q9UQM7); conditions: at 0.1 µM
[11] = target: Calcium/calmodulin-dependent protein kinase type II subunit alpha (Homo sapiens) (UniProt Q9UQM7); conditions: at 1 µM
[12] = target: Calcium/calmodulin-dependent protein kinase type II subunit delta (Homo sapiens) (UniProt Q13557); conditions: at 0.1 µM
[13] = target: Calcium/calmodulin-dependent protein kinase type II subunit delta (Homo sapiens) (UniProt Q13557); conditions: at 1 µM
[14] = target: T4, Calcium/calmodulin-dependent protein kinase type IV (Homo sapiens) (UniProt Q16566); conditions: at 0.1 µM
T4 sequence (whole entry): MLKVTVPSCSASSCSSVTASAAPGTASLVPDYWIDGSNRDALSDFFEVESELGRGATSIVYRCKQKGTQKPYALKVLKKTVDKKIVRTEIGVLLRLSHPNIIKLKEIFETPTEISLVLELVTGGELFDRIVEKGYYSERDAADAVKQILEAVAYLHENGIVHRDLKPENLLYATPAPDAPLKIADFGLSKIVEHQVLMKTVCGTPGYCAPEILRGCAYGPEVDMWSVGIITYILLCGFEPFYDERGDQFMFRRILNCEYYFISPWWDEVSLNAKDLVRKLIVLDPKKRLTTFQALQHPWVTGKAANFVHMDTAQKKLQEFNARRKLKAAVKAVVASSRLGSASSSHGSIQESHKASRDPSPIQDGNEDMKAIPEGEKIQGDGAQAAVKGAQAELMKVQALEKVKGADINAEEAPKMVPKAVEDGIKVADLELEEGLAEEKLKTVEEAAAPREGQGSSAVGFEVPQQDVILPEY

[15] = target: T4, Calcium/calmodulin-dependent protein kinase type IV (Homo sapiens); conditions: at 1 µM
[16] = target: T5, Serine/threonine-protein kinase Chk1 (Homo sapiens) (UniProt O14757); conditions: at 0.1 µM
T5 sequence (whole entry): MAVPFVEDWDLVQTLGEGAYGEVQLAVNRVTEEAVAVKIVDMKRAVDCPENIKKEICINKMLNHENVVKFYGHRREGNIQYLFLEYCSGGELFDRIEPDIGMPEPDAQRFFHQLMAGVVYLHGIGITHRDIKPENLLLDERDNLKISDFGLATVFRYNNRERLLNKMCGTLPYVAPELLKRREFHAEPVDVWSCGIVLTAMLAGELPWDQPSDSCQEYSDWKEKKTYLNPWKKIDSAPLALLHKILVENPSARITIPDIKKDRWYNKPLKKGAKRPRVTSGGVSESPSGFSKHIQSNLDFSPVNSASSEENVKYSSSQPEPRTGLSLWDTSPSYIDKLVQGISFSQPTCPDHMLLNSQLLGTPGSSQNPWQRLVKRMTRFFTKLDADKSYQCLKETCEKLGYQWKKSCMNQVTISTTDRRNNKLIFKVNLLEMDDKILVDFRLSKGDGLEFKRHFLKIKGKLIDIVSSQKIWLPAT

[17] = target: T5, Serine/threonine-protein kinase Chk1 (Homo sapiens); conditions: at 1 µM
[18] = target: Serine/threonine-protein kinase Chk2 (Homo sapiens) (UniProt O96017); conditions: at 0.1 µM
[19] = target: Serine/threonine-protein kinase Chk2 (Homo sapiens) (UniProt O96017); conditions: at 1 µM
[20] = target: Death-associated protein kinase 1 (Homo sapiens) (UniProt P53355); conditions: at 0.1 µM;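 also: reported figure is the mean inhibition of DAPK1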
Death-associated protein kinase 1 (Homo sapiens), sequence (P53355 whole entry, looked up): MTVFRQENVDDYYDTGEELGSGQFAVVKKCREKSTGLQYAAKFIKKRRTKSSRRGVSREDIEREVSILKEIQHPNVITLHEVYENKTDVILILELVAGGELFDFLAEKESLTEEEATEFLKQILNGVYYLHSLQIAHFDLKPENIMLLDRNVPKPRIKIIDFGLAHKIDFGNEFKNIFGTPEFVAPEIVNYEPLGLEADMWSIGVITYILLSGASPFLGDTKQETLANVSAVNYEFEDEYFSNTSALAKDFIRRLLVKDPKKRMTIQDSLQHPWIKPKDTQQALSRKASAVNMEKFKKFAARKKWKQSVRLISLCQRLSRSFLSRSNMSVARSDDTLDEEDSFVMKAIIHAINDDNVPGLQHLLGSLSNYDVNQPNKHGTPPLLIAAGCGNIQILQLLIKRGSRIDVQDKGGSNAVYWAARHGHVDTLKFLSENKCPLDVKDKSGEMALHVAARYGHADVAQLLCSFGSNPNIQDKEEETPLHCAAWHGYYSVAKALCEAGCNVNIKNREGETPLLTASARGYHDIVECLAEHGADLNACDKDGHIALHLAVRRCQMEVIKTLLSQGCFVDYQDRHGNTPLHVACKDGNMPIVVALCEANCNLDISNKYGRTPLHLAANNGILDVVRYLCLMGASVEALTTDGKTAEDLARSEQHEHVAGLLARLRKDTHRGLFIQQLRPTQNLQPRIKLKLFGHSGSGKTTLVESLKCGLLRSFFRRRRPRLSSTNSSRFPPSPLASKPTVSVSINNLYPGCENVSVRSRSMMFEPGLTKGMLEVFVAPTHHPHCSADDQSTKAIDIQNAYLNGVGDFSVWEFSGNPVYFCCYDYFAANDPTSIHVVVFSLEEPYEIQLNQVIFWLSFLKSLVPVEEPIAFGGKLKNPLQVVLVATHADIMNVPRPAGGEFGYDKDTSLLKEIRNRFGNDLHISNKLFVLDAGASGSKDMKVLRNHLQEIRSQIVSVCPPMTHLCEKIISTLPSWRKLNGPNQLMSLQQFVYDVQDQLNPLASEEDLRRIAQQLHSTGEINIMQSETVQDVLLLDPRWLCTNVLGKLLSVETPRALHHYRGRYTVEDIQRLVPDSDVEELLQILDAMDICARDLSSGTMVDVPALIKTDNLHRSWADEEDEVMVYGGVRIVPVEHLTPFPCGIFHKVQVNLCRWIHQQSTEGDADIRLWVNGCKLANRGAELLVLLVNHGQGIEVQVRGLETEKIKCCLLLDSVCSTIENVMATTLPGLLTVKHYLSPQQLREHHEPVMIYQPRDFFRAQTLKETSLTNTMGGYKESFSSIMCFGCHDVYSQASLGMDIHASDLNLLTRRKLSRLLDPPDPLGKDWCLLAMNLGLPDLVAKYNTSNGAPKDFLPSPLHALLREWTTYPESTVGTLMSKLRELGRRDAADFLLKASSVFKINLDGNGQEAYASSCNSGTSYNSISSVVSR

5'-AMP-activated protein kinase catalytic subunit alpha-2 (Homo sapiens), sequence (P54646 whole entry, looked up): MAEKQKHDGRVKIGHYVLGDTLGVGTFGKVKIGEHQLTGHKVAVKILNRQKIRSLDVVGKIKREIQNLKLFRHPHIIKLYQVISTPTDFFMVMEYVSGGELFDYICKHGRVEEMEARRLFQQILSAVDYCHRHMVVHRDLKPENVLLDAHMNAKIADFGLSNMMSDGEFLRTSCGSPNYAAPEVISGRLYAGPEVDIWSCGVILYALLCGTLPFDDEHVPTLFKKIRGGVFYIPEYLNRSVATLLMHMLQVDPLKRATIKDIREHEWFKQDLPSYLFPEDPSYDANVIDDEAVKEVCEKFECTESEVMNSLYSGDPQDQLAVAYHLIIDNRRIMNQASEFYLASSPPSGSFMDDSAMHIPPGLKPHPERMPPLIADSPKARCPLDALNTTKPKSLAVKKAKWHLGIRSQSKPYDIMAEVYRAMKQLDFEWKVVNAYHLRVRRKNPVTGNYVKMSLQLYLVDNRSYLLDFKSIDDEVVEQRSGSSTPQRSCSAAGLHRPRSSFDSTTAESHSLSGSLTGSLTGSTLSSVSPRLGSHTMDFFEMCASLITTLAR
Calcium/calmodulin-dependent protein kinase type II subunit alpha (Homo sapiens), sequence (Q9UQM7 whole entry): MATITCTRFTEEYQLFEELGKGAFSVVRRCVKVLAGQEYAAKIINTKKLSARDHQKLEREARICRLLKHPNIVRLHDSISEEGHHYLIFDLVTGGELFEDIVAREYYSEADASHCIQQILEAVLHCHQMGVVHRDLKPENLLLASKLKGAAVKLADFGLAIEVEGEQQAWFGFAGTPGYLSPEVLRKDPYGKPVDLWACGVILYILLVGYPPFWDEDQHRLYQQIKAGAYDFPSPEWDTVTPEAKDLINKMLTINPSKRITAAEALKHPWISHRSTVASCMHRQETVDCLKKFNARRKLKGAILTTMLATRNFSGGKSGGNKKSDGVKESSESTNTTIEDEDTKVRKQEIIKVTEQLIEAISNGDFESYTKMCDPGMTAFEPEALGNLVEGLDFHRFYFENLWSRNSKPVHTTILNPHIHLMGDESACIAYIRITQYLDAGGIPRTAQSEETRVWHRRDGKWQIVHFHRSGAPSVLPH
Calcium/calmodulin-dependent protein kinase type 1D (Homo sapiens), sequence (Q8IU85 whole entry, looked up): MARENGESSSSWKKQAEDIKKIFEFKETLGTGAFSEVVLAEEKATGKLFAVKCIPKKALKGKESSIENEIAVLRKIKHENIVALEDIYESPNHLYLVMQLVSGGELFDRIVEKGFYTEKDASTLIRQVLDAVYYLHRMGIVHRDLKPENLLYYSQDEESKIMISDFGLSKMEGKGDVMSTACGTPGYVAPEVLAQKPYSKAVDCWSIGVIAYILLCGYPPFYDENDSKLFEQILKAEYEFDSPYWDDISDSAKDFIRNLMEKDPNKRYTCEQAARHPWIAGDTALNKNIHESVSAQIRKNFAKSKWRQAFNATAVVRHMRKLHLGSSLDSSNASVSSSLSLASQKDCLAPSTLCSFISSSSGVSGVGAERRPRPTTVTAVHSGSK
Calcium/calmodulin-dependent protein kinase type II subunit delta (Homo sapiens), sequence (Q13557 whole entry): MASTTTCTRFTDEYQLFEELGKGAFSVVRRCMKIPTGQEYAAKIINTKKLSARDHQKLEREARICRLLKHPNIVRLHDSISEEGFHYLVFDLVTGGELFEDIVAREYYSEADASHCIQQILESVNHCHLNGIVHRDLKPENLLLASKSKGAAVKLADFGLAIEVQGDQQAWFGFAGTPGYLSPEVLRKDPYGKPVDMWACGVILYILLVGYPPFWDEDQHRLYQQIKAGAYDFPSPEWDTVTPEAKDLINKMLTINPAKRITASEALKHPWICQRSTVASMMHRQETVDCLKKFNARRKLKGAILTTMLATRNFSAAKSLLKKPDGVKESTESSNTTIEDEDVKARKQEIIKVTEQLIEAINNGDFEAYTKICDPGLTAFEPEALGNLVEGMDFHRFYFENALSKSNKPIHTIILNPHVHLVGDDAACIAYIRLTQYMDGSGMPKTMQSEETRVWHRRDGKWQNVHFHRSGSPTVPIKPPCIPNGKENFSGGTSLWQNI
Serine/threonine-protein kinase Chk2 (Homo sapiens), sequence (O96017 whole entry): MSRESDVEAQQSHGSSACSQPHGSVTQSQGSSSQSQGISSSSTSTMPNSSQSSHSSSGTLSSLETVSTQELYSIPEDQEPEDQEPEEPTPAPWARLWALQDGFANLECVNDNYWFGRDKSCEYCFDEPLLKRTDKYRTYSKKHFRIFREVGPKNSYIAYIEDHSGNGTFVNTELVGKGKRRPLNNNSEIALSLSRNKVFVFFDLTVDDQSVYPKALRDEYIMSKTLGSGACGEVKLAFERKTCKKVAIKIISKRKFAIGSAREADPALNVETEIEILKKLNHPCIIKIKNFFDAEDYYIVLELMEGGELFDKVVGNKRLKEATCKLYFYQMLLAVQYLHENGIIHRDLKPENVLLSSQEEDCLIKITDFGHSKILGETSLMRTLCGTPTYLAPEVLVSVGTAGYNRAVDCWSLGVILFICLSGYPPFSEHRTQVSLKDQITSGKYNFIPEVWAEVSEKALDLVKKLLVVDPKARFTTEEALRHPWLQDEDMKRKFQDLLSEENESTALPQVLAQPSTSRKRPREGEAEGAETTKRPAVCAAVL

| Compound | inhibition [1] [%] | inhibition [2] [%] | inhibition [3] [%] | inhibition [4] [%] | inhibition [5] [%] | inhibition [6] [%] | inhibition [7] [%] | inhibition [8] [%] | inhibition [9] [%] | inhibition [10] [%] | inhibition [11] [%] | inhibition [12] [%] | inhibition [13] [%] | inhibition [14] [%] | inhibition [15] [%] | inhibition [16] [%] | inhibition [17] [%] | inhibition [18] [%] | inhibition [19] [%] | inhibition [20] [%] |
| --- | --- | --- | --- | --- | --- | --- | --- | --- | --- | --- | --- | --- | --- | --- | --- | --- | --- | --- | --- | --- |
| O=C1Nc2ccccc2/C1=C1\CCc2cc(O)ccc21 | 14.3 | 16.2 | 60.8 | 3.95 | 16.9 | 5.82 | 20.1 | 1.02 | 3.43 | 3.85 | 8.04 | 6.22 | 13 | 0.46 | -0.69 | -1.18 | 9.92 | 1.37 | 21.3 | -1.94 |
| Cc1c2ccc(N(C)c3ccnc(Nc4cccc(S(N)(=O)=O)c4)n3)cc2nn1C | 5.34 | 10.9 | 46.2 | 3.47 | 3.4 | 1.95 | 2.47 | 0.58 | 2.6 | 3.49 | 4.44 | 4.36 | 5.37 | 0.12 | 0.2 | 3.06 | 4.57 | 3.17 | 7.22 | 2.95 |
| CCCNc1cccc(-n2ncc3c(N/N=C/c4ccncc4)ncnc32)c1 | 2.07 | 5.36 | 36.3 | 2.58 | 24.7 | 4.13 | 29 | 0.76 | 1.66 | 1.4 | 3.36 | 1.11 | 1.17 | -2.8 | -3.1 | -4.03 | -5.65 | -4.06 | 0.34 | -6.43 |
| CNC(=O)c1ncccc1Nc1nc(Nc2cc3c(cc2OC)CCCN3C(=O)CN(C)C)nc2[nH]ccc12 | 8.1 | 5.36 | 8.33 | 3.14 | 4.58 | 3.37 | 4.64 | 1.94 | 12.9 | 4.09 | 5.55 | 4.46 | 8.21 | 0.87 | 5.93 | 3.13 | 4.54 | 3.89 | 11.9 | 4.3 |
| O=C(O[C@H]1CN[C@H](C#Cc2cc3ncnc(Nc4ccc5c(cnn5Cc5ccccc5)c4)c3s2)C1)N1CCOCC1 | 3.11 | 3.37 | 4.34 | 0.74 | 2.54 | 1.3 | 3.58 | 0.26 | 1.04 | -0.77 | -1.88 | 0.73 | 0.8 | 0.67 | -0.25 | 0.36 | -0.07 | -1.25 | 0.86 | -0.35 |
| COc1cc(Nc2ncc(-c3ccccc3)o2)cc(OC)c1 | 8.23 | 5.89 | 32.7 | -1.27 | 8.79 | 2.68 | 7.23 | -0.33 | -0.66 | 2.98 | 1.52 | 3.94 | 7.34 | -1.03 | -1.65 | 1.69 | 0.7 | 4.6 | 5.38 | 2.51 |
